Measured values from PubChem BioAssay (Tox21).
Inconclusive results are not listed. The source holds several records for some structures; these can differ, active in one and inactive in another. The source made the active and inactive calls. Unless noted, calls come from the whole dose curve; as a rule, active = well fitted curve in the direction sought with a large enough effect in the repeat runs; inconclusive = weak or mixed curves; inactive = no such curve, though single readings can be large; an effect the other way counts as inactive or inconclusive.

Assays:
[1] = qHTS assay to identify small molecule agonists of the sonic hedgehog signaling (Shh) pathway (AID 1259368; calls by dose curve;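 note: NIH/3T3-derived 3T3Gli1-Luc cells carrying a stable Gli1-driven firefly luciferase reporter; series mostly up to about 92 µM; nearly all actives have a fitted effect of over 15% in size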)
How it was run: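 Cells of a mouse NIH/3T3 clone stably expressing luciferase under the Gli1 transcriptional response element are exposed to test chemicals for 24 hr at 37 C. Pathway activation is detected as a rise in luminescence.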

[2] = qHTS assay to identify small molecule antagonists of the sonic hedgehog signaling (Shh) pathway (AID 1259369; calls by dose curve; note: nearly all actives have a fitted effect of over 45% in size; note: potency is the fitted concentration of half-maximal effect)
How it was run: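 Cells are plated and held 4hr at 37 C, compounds (DMSO) are pinned in, conditioned medium is added to stimulate the pathway, and after 24hr luciferase reagent is added for 30min before luminescence is read.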

[3] = target: Estrogen receptor beta (Homo sapiens) (UniProt Q92731); test: qHTS assay to identify small molecule agonists of the estrogen receptor beta (ER-beta) signaling pathway (AID 1259377; active = well fitted activation curve with a large enough effect in the signal ratio in the repeat runs, not every such curve was filed as active; the % refers to the signal ratio)
Estrogen receptor beta (Homo sapiens), sequence (Q92731 whole entry, looked up): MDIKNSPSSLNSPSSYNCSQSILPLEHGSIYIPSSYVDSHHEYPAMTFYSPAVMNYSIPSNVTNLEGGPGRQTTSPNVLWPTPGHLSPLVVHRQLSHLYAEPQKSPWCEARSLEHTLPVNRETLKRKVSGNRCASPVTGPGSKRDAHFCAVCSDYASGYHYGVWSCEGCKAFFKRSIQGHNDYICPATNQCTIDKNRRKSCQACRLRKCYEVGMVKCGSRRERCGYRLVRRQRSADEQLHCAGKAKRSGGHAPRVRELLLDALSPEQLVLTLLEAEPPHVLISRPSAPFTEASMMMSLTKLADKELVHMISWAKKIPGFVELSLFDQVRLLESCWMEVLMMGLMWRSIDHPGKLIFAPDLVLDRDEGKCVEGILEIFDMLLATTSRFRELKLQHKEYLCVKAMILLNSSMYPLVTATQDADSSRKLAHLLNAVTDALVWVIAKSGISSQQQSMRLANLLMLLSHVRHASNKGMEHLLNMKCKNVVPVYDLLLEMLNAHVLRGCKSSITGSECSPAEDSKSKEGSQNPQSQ
How it was run: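 Measured by fluorescence intensity from a B/G FRET beta-lactamase substrate (2 h, room temperature) in ER-beta-UAS-bla HEK293T cells treated with DMSO-dissolved compounds for 16 hr at 37C and 5% CO2.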

[4] = target: Estrogen receptor beta (Homo sapiens) (UniProt Q92731); test: qHTS assay to identify small molecule antagonists of the estrogen receptor beta (ER-beta) signaling pathway (AID 1259378; active = well fitted inhibition curve with a large enough effect in the signal ratio in the repeat runs, not every such curve was filed as active; the % refers to the signal ratio)
How it was run: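 ER-beta-UAS-bla HEK293T (GripTite) cells in 2% charcoal-stripped FBS medium were preincubated 6 hr at 37C, dosed with compound, then stimulated with 1 nM E2 (final) for 16 hr; beta-lactamase reporter read by B/G FRET fluorescence after 2 hr substrate loading.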

[5] = qHTS assay to identify small molecule agonists of the androgen receptor (AR) signaling pathway in the presence of an antagonist - cell viability counter screen (AID 1259379); note: nearly all actives have a fitted effect of over 25% in size; note: potency is the fitted concentration of half-maximal effect
How it was run: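 Cytotoxicity is assessed by CellTiter-Fluor in MDA-kb2 cells carrying an MMTV-driven luciferase reporter. Cells receive 3.0uM nilutamide plus compounds at 15 concentrations and incubate 16 hr at 37C without CO2 before fluorescence reading.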

[6] = qHTS assay to identify small molecule agonists of the estrogen receptor beta (ER-beta) signaling pathway - cell viability counter screen (AID 1259380); note: nearly all actives have a fitted effect of over 30% in size
How it was run: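 Cytotoxicity is measured in parallel with the reporter screen: after 16 hr compound exposure at 37C and a 2 hr LiveBLAzer step, CellTiter-Glo is added to the same ER-beta-UAS-bla HEK293T wells and luminescence read after 30 min.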

[7] = target: Androgen receptor (Homo sapiens) (UniProt P10275); test: qHTS assay to identify small molecule agonists of the androgen receptor (AR) signaling pathway in the presence of an antagonist (AID 1259381; calls by dose curve; note: nearly all actives have a fitted effect of over 15% in size)
Androgen receptor (Homo sapiens), sequence (P10275 whole entry, looked up): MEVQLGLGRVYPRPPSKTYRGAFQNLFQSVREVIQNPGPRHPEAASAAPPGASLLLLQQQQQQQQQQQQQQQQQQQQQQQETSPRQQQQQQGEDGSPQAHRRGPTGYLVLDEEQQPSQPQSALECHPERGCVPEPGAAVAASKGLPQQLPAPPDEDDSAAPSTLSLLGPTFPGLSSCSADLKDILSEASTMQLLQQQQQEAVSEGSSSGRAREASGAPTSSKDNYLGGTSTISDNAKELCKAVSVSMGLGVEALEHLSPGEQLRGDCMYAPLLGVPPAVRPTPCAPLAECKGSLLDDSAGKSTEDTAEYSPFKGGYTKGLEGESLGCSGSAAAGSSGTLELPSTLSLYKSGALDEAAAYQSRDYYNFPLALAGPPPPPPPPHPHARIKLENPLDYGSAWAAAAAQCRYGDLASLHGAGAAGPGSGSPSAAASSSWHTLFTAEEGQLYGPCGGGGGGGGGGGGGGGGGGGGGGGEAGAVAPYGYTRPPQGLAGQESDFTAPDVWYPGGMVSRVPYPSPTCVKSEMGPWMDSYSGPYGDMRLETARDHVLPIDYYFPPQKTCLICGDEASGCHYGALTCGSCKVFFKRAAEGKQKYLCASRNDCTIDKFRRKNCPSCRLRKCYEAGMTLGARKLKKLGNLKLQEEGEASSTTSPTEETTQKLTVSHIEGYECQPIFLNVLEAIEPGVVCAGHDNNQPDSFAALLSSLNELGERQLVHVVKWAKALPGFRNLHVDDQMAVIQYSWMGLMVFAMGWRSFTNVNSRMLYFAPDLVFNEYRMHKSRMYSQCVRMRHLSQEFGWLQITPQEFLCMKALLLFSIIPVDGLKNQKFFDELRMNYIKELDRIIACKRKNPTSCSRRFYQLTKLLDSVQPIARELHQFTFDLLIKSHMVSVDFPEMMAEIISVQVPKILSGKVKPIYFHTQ
How it was run: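 Agonist-mode confirmation screen: human MDA-kb2 cells stably expressing luciferase under an MMTV promoter bearing AR and GR response elements, co-treated with 3.0uM nilutamide (final). Luminescence measured after 16hr compound incubation.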

[8] = qHTS assay to identify small molecule antagonists of the estrogen receptor beta (ER-beta) signaling pathway - cell viability counter screen (AID 1259382); note: series mostly up to about 92 µM; nearly all actives have a fitted effect of over 55% in size
How it was run: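 Cytotoxicity counter screen multiplexed with the beta-lactamase antagonist assay: GripTite HEK293T ER-beta-bla cells were treated 16 hr with test chemicals in the presence of 1nM 17-beta-estradiol, and viability was measured by CellTiter-Glo.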

[9] = qHTS assay to identify small molecule agonists or antagonists of the thyroid stimulating hormone receptor (TSHR) signaling pathway - wild type cell line counter screen (AID 1259384; calls by dose curve)
How it was run: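 Wild-type HEK293 cells were plated 18 h at 37 C/5% CO2, pin-dosed with compound plus Ro20-1724 medium, held 30 min at room temperature, then given cAMP-d2 and anti-cAMP-cryptate; fluorescence was read after 1 h. Fifteen concentrations, triplicate.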

[10] = target: Thyrotropin receptor (Homo sapiens) (UniProt P16473); test: qHTS assay to identify small molecule antagonists of the thyroid stimulating hormone receptor (TSHR) signaling pathway (AID 1259385; calls by dose curve; note: nearly all actives have a fitted effect of over 20% in size)
Thyrotropin receptor (Homo sapiens), sequence (P16473 whole entry, looked up): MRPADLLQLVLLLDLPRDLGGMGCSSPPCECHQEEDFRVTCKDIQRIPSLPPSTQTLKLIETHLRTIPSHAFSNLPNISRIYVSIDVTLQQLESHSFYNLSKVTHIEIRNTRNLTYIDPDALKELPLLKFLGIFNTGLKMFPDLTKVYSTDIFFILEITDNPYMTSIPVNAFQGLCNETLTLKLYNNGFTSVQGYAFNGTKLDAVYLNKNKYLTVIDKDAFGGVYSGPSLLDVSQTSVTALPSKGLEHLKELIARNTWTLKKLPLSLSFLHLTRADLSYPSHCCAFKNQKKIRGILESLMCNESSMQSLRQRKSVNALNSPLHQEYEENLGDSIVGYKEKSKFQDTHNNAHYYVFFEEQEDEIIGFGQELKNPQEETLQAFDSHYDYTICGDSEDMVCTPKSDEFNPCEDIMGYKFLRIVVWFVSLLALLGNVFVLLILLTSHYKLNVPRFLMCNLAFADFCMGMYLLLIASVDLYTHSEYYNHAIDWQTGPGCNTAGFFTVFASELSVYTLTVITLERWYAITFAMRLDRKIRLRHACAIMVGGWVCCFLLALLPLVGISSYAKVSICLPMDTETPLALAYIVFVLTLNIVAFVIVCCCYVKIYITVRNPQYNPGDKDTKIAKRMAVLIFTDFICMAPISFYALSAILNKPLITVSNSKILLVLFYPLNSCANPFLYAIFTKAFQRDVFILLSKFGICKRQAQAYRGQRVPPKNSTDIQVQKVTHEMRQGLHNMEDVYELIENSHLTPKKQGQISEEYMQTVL
How it was run: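 TSHR-HEK293 cells were plated and held 18 h at 37C/5% CO2, then given compound plus Ro20-1724 and stimulated with TSH at 1.5 ng/mL final. After 30 min at room temperature, cAMP was detected with cAMP-d2/anti-cAMP-cryptate (1 h) by fluorescence.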

[11] = qHTS assay to identify small molecule agonists of the estrogen receptor alpha (ER-alpha) signaling pathway in the presence of an antagonist - cell viability counter screen (AID 1259386);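 note: cells exposed to compounds for 22 h at 37 °C before the viability read; nearly all actives have a fitted effect of over 30% in size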; note: potency is the fitted concentration of half-maximal effect
How it was run: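 Cytotoxicity was measured in parallel with the ERE-luciferase agonist screen, in the same wells. The cells were VM7Luc4E2, which endogenously express ER-alpha, and treatment was with compounds plus 10.0nM ICI-182,780 for 22hr.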

[12] = target: Progesterone receptor (Homo sapiens) (UniProt P06401); test: qHTS assay to identify small molecule agonists of the progesterone receptor (PR) signaling pathway (AID 1346784; calls by dose curve; note: nearly all actives have a fitted effect of over 30% in size; note: potency is the fitted concentration of half-maximal effect)
Progesterone receptor (Homo sapiens), sequence (P06401 whole entry, looked up): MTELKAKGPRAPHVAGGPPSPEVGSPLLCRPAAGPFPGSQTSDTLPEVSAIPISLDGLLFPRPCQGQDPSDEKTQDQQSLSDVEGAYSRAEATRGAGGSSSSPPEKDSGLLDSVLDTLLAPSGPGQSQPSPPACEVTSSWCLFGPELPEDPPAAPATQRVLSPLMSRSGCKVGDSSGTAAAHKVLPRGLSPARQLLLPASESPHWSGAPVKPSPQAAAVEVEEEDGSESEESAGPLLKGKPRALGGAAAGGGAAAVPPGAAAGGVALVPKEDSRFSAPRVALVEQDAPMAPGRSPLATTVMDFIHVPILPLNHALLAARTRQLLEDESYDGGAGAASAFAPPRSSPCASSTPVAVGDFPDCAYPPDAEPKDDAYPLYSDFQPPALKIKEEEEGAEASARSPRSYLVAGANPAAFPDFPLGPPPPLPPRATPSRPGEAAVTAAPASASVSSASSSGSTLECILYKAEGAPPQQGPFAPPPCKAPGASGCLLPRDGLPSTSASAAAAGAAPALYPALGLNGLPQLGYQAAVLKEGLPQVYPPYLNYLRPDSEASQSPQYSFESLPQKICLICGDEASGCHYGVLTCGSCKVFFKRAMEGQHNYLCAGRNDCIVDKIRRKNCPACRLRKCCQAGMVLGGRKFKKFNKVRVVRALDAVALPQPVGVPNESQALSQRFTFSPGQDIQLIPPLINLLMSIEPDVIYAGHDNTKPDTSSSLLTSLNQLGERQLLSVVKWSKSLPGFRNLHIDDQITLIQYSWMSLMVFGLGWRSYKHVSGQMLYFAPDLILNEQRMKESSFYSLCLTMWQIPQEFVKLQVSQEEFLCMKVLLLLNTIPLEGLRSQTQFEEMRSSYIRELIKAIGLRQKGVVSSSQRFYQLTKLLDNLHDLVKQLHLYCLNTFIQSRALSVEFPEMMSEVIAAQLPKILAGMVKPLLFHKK
How it was run: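 The screen uses PR-UAS-bla HEK 293T cells in charcoal-stripped serum (2%). Compounds are applied for 16 hr at 37C after a 6 hr pre-incubation, and reporter activity is detected with a FRET beta-lactamase substrate after 2 hr at room temperature.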

[13] = target: Progesterone receptor (Homo sapiens) (UniProt P06401); test: qHTS assay to identify small molecule antagonists of the progesterone receptor (PR) signaling pathway (AID 1346795; active = well fitted inhibition curve with a large enough effect in the signal ratio in the repeat runs, not every such curve was filed as active; the % refers to the signal ratio)
How it was run: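 After 6 hr plating at 37C in 2% stripped-serum medium, PR-UAS-bla HEK293T cells got compounds, then 1 nM R5020. Sixteen hours later, LiveBLAzer substrate was applied for 2 hr at room temperature and fluorescence was recorded.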

[14] = qHTS assay to identify small molecule antagonists of the progesterone receptor (PR) signaling pathway - cell viability counter screen (AID 1346798); note: series mostly up to about 92 µM; nearly all actives have a fitted effect of over 50% in size
How it was run: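 Viability was determined by ATP-based luminescence (CellTiter-Glo) in PR-UAS-bla HEK293T cells cultured in 2% charcoal-stripped serum and incubated 16 hr with compounds under R5020 stimulation.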

[15] = qHTS assay to identify small molecule agonists of the progesterone receptor (PR) signaling pathway - cell viability counter screen (AID 1346799; calls by dose curve; note: nearly all actives have a fitted effect of over 45% in size)
How it was run: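 Viability was scored by ATP luminescence (CellTiter-Glo, 30 min, room temperature) in the same wells used for the reporter readout, after 16 hr compound exposure of PR-UAS-bla HEK293T cells.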

[16] = qHTS assay to identify small molecule antagonists of the TGF-beta/Smad signaling pathway - cell viability counter screen (AID 1346824); note: nearly all actives have a fitted effect of over 50% in size
How it was run: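 SBE-bla HEK 293T cells were plated overnight at 37 C, then given compounds in DMSO plus TGF-beta1 (added as 0.25 ng/mL solution) for 5 hr. After the bla read, CellTiter-Glo was added to the same wells and luminescence read after 30 min at room temperature.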

[17] = qHTS assay to identify small molecule agonists of the TGF-beta/Smad signaling pathway - cell viability counter screen (AID 1346829); note: nearly all actives have a fitted effect of over 45% in size; note: potency is the fitted concentration of half-maximal effect
How it was run: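 Cytotoxicity counter screen: CellTiter-Glo luminescence (30 min, room temperature) measured in the SBE-bla HEK 293T reporter wells after 5 hr compound treatment at 37 C and the 2 hr substrate step.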

[18] = qHTS assay to identify small molecule agonists of the TGF-beta/Smad signaling pathway (AID 1346859; active = well fitted activation curve with a large enough effect in the signal ratio in the repeat runs, not every such curve was filed as active; the % refers to the signal ratio; note: series mostly up to about 77 µM)
How it was run: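 Dual-wavelength fluorescence (460/530 nm emission) quantified beta-lactamase expression under the Smad binding element in HEK 293T cells following 5 hr compound treatment at 37 C.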

[19] = target: Thyrotropin-releasing hormone receptor (Homo sapiens) (UniProt P34981); test: qHTS assay to identify small molecule antagonists of the thyrotropin-releasing hormone receptor (TRHR) signaling pathway (AID 1346877; active = well fitted inhibition curve with a large enough effect in the repeat runs, not every such curve was filed as active; note: series mostly up to about 51 µM)
Thyrotropin-releasing hormone receptor (Homo sapiens), sequence (P34981 whole entry, looked up): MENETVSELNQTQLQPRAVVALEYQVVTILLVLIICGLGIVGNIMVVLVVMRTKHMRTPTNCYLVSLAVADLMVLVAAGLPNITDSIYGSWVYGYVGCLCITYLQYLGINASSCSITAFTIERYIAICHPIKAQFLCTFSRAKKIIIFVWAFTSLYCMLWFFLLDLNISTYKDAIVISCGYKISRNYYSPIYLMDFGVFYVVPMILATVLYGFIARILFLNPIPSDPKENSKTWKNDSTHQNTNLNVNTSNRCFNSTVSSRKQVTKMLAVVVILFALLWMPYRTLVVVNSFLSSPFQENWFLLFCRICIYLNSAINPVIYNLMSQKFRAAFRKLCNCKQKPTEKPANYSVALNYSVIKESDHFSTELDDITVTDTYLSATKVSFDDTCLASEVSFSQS
How it was run: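 Antagonism is measured as suppression of the calcium response to 1 nM TRH in TRHR-HEK293 cells that have been dye-loaded for 2 h at 37 °C after overnight plating. Each compound is tested at 15 concentrations in triplicate.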

[20] = target: Estrogen receptor (Homo sapiens) (UniProt P03372); test: qHTS assay to identify small molecule agonists of the estrogen receptor alpha (ER-alpha) signaling pathway in the presence of an antagonist (AID 1259383; calls by dose curve; note: top concentration of the series differs between compounds; nearly all actives have a fitted effect of over 15% in size)
Estrogen receptor (Homo sapiens), sequence (P03372 whole entry, looked up): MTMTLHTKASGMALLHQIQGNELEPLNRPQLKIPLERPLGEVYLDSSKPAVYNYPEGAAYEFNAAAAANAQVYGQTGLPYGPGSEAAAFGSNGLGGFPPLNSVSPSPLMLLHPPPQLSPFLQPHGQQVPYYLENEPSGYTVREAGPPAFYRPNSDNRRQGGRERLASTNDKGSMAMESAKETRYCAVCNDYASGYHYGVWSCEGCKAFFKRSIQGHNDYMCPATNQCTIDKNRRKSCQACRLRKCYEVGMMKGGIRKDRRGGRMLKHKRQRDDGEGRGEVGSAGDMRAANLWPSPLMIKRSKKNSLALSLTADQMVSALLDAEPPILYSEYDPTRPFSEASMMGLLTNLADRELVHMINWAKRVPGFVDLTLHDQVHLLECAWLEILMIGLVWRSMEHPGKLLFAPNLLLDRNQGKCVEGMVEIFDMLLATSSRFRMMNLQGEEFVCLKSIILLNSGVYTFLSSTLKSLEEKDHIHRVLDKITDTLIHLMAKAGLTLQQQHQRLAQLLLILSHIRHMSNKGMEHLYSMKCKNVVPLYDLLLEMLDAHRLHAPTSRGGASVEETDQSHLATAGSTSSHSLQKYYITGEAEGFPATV
How it was run: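 Agonist-mode confirmation in the presence of the ER antagonist ICI-182,780 at 10.0nM final. Breast-derived VM7Luc4E2 reporter cells were exposed to compounds for 22hr, and ERE-driven luciferase was quantified by luminescence.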

Measured: Potency

COC(C)(C)CCCC(C)C/C=C/C(C)=C/C(=O)OC(C)C (stereo not given)
not listed: [20]
inactive: all other assays above

Nc1nc(N)nc(NC2CC2)n1
not listed: [7] | [20]
inactive: all other assays above

Cc1cccc(C)c1NC(=O)CN1CCCC1=O
not listed: [7] | [9] | [10]
inactive: all other assays above

COP(=S)(OC)SCN1C(=O)c2ccccc2C1=O
active: [2] 54.5 µM
not listed: [7] | [20]
inactive: all other assays above

CC(C)(C)C(=O)CCl
inactive: all assays above

Cc1cccc(N)c1C
15.9 µM (active) and inactive: [12]
not listed: [7] | [20]
inactive: all other assays above

N#CN=C(N)N
not listed: [7]
inactive: all other assays above

CN(C)NC(=O)CCC(=O)O
not listed: [7] | [19] | [20]
inactive: all other assays above

O=[N+]([O-])c1cc([As](=O)(O)O)ccc1O
not listed: [7] | [11]
inactive: all other assays above

CC12CC1(C)C(=O)N(c1cc(Cl)cc(Cl)c1)C2=O (stereo not given)
not listed: [9] | [10] | [13] | [20]
inactive: all other assays above

Clc1cnc(Oc2ccc(Oc3ncc(Cl)cc3Cl)cc2)c(Cl)c1
not listed: [7] | [19] | [20]
inactive: all other assays above

O=C(O)c1cc(Oc2ccc(C(F)(F)F)cc2Cl)ccc1[N+](=O)[O-]
not listed: [7] | [20]
inactive: all other assays above

c1ccc2c(c1)CCCC2
not listed: [20]
inactive: all other assays above

CC(C)c1cccc(C(C)C)c1O
not listed: [20]
inactive: all other assays above

CC(=O)C1CCOC1=O (stereo not given)
not listed: [7] | [19] | [20]
inactive: all other assays above

CC[N+](=O)[O-]
not listed: [7] | [19] | [20]
inactive: all other assays above

Nc1ncc([N+](=O)[O-])s1
54.9 µM (active) and inactive: [11]
not listed: [7] | [19] | [20]
inactive: all other assays above

O=C(O)C(Br)Br
not listed: [7] | [9] | [10]
inactive: all other assays above

Nc1cc(Cl)cc(Cl)c1
not listed: [7] | [20]
inactive: all other assays above

C=C(C)C(=O)OCC(CC)CCCC (stereo not given)
55.5 µM (active) and inactive: [5]
not listed: [7] | [14] | [19]
inactive: all other assays above

C=CC(=O)OCC(CC)CCCC (stereo not given)
not listed: [7] | [19] | [20]
inactive: all other assays above

NNc1ccccc1
not listed: [7] | [19] | [20]
inactive: all other assays above

CC(=O)/C=C/c1ccccc1
not listed: [7] | [20]
inactive: all other assays above

Nc1ccc([As](=O)(O)O)cc1
not listed: [7] | [20]
inactive: all other assays above

CN1C(=O)CCS(=O)(=O)C1c1ccc(Cl)cc1 (stereo not given)
not listed: [7] | [19] | [20]
inactive: all other assays above

Cc1cc(O)ccc1Cl
not listed: [7] | [20]
inactive: all other assays above

O=C(O)C1C(C(=O)O)C2(Cl)C(Cl)=C(Cl)C1(Cl)C2(Cl)Cl (stereo not given)
not listed: [7] | [19]
inactive: all other assays above

CNC(=O)O/N=C/C(C)(C)S(C)(=O)=O
not listed: [9] | [10] | [20]
inactive: all other assays above

C=CC(=O)OCCCCCC(C)C
not listed: [20]
inactive: all other assays above

Nc1cccc(Cl)c1
not listed: [7] | [19] | [20]
inactive: all other assays above

CNC(=O)O/N=C/C(C)(C)S(C)=O (stereo not given)
24.9 µM (active) and inactive: [17]
39.1 µM (active) and inactive: [2]
not listed: [7] | [16] | [20]
inactive: all other assays above

CNc1cnn(-c2cccc(C(F)(F)F)c2)c(=O)c1Cl
not listed: [7] | [9] | [10] | [20]
inactive: all other assays above
